Sampled rows, rich in hits. Any-hit rate of the full collection: about 3.3%.
14-3-3 Bad PPI: disrupts binding of bovine 14-3-3 zeta to phospho-Bad peptide | P63103 | TR-FRET 14-3-3zeta/Dy647-pBad peptide displacement, 1 h | inhibition, % at 21.7 µM | actives 0.71% (n = 220,000) | AID 781;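 active = inhibition above about 70%, limit read from the data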
Target sequence (P63103 whole entry, looked up): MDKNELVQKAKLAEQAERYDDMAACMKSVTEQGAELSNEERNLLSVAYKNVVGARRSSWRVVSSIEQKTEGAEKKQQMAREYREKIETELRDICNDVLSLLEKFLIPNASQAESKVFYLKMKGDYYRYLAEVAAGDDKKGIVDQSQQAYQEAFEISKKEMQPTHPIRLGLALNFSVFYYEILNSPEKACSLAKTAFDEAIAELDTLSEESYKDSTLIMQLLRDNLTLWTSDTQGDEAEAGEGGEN
Mcl-1 Bim block: inhibitors of Bim-Mcl-1 interaction, human; Q07820; Bead-based flow cytometry, Bim peptide-Mcl-1 binding; inhibition, % at 10 µM; actives 0.1% (n = 190,000); AID 1009; in the data active = inhibition above about 40%
eIF4E-4G inh: blocks eIF4E binding to eIF4G; TR-FRET eIF4E-eIF4GI(517-606) binding, 2 h; inhibition, % at 21.7 µM; actives 0.37% (n = 220,000); AID 782
Mcl1 Bid PPI: Mcl-1/Bid interaction inhibition. TR-FRET Mcl-1/Bid-Dy647 peptide binding, 1536-well. inhibition, % at 21.7 µM. actives 0.97% (n = 220,000);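 active = compounds that cut the binding signal by more than half at the single screening dose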;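 also: His-tagged Mcl-1 with europium anti-His antibody binding Bid BH3 peptide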
Mcl1-Noxa inh: disrupts binding of human Mcl-1 to Noxa peptide; Q07820; TR-FRET Mcl-1/Noxa peptide binding, 2 h; inhibition, % at 21.7 µM; actives 1.5% (n = 220,000); AID 1022;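 active = compounds that cut the protein-peptide binding signal by more than 50% relative to plate controls in a single-dose test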;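 also: His-tagged Mcl-1 with rhodamine Noxa BH3 peptide and terbium anti-His antibody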
p47phox inh: p47phox (human) inhibition; P14598; p47phox/p22phox peptide binding, fluorescence polarization, 2 h; inhibition, % at 24.7 µM; actives 0.53% (n = 220,000)
Target sequence (P14598 whole entry, looked up): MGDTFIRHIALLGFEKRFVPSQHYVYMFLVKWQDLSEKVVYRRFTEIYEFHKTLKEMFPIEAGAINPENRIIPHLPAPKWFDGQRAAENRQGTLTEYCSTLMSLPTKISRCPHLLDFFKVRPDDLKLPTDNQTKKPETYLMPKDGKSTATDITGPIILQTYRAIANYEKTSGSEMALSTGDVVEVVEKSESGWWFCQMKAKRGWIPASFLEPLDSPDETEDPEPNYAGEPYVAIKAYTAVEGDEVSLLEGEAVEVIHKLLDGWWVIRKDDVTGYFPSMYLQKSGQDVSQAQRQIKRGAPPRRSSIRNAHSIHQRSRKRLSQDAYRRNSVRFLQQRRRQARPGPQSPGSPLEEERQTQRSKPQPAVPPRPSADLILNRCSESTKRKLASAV
Of the large screens only hits and unclear results are named; the others gave an inactive call; [ ] = another dose, or the depositor's remark.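 The calls were made as follows, unless noted: active = inhibition above about 30% (limit read from the data); inactive = the rest.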

CC[N+]1=CN(c2ccccc2)C(C)=CC1(C)C	14-3-3 Bad PPI 82[fluorescence artefact?]
CCn1c(-c2cc(Cl)ccc2OC)n[nH]c1=S	Mcl1-Noxa inh 59
Cc1ccc(C(C)C)c(OCc2ccc(C(=O)N/N=C/c3ccc(C(=O)O)cc3)cc2)c1	none (no result: Mcl-1 Bim block)
CCCCN(Cc1cc2ccccc2[nH]c1=O)S(C)(=O)=O	Mcl1 Bid PPI 98.0
Cc1ccc(OCC(=O)NC(=S)Nc2cccc(NC(=O)c3ccc(Cl)cc3Cl)c2)cc1	Mcl1 Bid PPI 63.4
COc1cc(OC)cc(C2=NCCN2)c1	none
O=C(/C=C/c1ccccc1)NC(=S)Nc1ncccn1	Mcl1-Noxa inh 68.1 (no result: Mcl-1 Bim block)
Cn1c(=O)n(C)c2cc(S(=O)(=O)NCC(=O)O)ccc21	none
Cc1ccc(C(C)C)c(OCc2ccc(C(=O)N/N=C/c3ccc(O)cc3O)cc2)c1	Mcl1 Bid PPI 51.6, Mcl1-Noxa inh 86.3
COc1ccc(-c2nc(=S)c3c([nH]2)Oc2ccc(C)cc2C3)cc1O	Mcl1-Noxa inh 66
O=C(c1cccnc1)N1CCN(Cc2ccc3c(c2)OCO3)CC1	14-3-3 Bad PPI 76, Mcl1 Bid PPI 61
O=C(Nc1cccnc1)c1cc2c(ccc3ccccc32)o1	14-3-3 Bad PPI 77, eIF4E-4G inh 76
O=C(Nc1ccc(NC(=O)c2ccccn2)cc1)C(=O)Nc1ccc2c(c1)OCCO2	Mcl1-Noxa inh 54
COCCn1nnnc1CN1CCC(C)CC1	none
CCn1c(=O)c2cc(C(=O)Nc3ccc(OC)cc3OC)sc2c2ccccc21	none (no result: Mcl-1 Bim block)
O=C(/C=C/c1ccccc1)C1=C(O)C(=O)N(CCO)C1c1ccc2c(c1)OCO2 (centres undefined)	none
C=C(C)CSc1cc(C)c(C#N)c2nc3ccccc3n12	none
COc1ccc(/C=C/C(=O)NCC(c2ccc(F)cc2)N2CCOCC2)cc1OC (centres undefined)	none (no result: Mcl-1 Bim block)
C/C(=C\c1ccccc1)C(=O)Nc1ccc(S(=O)(=O)Nc2ncccn2)cc1	none
CN1CCN(Cc2cccc(Oc3ccc(Cl)cc3)c2)CC1	Mcl1 Bid PPI 66.6
CC1CN(Cc2c(O)ccc3c2oc(=O)c2ccccc23)CC(C)O1 (centres undefined)	14-3-3 Bad PPI 83 (no result: Mcl-1 Bim block)
COC(=O)Cn1c(=O)c2c(n(Cc3ccccc3)c1=O)N/C(=C/c1ccc(Br)cc1)C2=O	Mcl1-Noxa inh 54.4 (no result: Mcl-1 Bim block)
O=C(CCSc1ccc(Cl)cc1)c1cccs1	Mcl1-Noxa inh 57
CC(=O)Nc1ccc(S(=O)(=O)NCCSc2ccccn2)cc1	eIF4E-4G inh 47.0[fluorescence artefact?]
O=C(CC1C(=O)NCCN1Cc1ccc(-c2ccccc2)cc1)NCCCn1ccnc1 (centres undefined)	none (no result: Mcl-1 Bim block)
CCN(CC)c1ccc(/C=C2/C(=O)c3ccc(C(=O)O)cc3C2=O)cc1	Mcl1-Noxa inh 58.1 (no result: Mcl-1 Bim block)
CC(=O)c1ccc(Nc2ncnc3c2oc2ccccc23)cc1	14-3-3 Bad PPI 72
O=C(NCc1ccccc1)c1ccc(CS(=O)(=O)Cc2ccccc2F)o1	none
O=C(O)C1SCCN1S(=O)(=O)c1ccc(N=NN2CCOCC2)cc1 (centres undefined)	none
Cn1c(=O)n(C)c2cc(S(=O)(=O)O)ccc21	14-3-3 Bad PPI 74
CCOC(=O)C1=C(C)NC(C)=C(C(=O)OCC)C1C(=O)OCC(=O)N(CC)C1CCS(=O)(=O)C1 (centres undefined)	none
O=C(COc1ccc(Cl)cc1Cl)NCC(=O)N/N=C/c1c[nH]c2ccccc12	Mcl1-Noxa inh 58
CCCC(C)NC(=O)COc1ccc(S(=O)(=O)c2ccc(OCC(=O)NC(C)CCC)cc2)cc1 (centres undefined)	none
CCOc1ccccc1Nc1nc(-c2sc(NC(=O)c3ccccc3)nc2C)cs1	none
CC(C)(C)c1ccc(C(=O)NNC(=O)C2CCCCC2)cc1	p47phox inh 31
Clc1ccc(N=c2ssnc2Cl)nc1	none
CCOc1ccc(-n2nc3c(=O)[nH]nc(C)c3c2C)cc1	p47phox inh 57
CCOC(=O)Cn1c(=O)oc2cc(S(=O)(=O)NCc3cccs3)ccc21	eIF4E-4G inh 54[fluorescence artefact?]
COc1ccc(CNC(C)C2COc3ccccc3O2)c(OC)c1 (centres undefined)	none
C/C(=C\C=C\c1ccccc1)C(=O)c1c(C)cc(C)[nH]c1=O	none
COCCCNCCCOc1ccc(C(C)(C)c2ccccc2)cc1	none
CC(=O)Oc1ccc(N2C(=O)C3C4C=CC(CC4)C3C2=O)cc1[N+](=O)[O-] (centres undefined)	none
Cc1ccc(N2CC(C)Cn3c2nc2c3c(=O)n(CC(=O)OCc3ccccc3)c(=O)n2C)cc1C (centres undefined)	none
COc1cccc(Nc2nnc(SCC(=O)Nc3sccc3C(N)=O)s2)c1	Mcl1-Noxa inh 60
Cc1ccc2nc3c(c(Nc4ccc5c(c4)OCCO5)c2c1)CCC3	Mcl1-Noxa inh 56
C=CCn1cc(/C=N/NC(=O)COc2cccc3cccnc23)c2ccccc21	Mcl1 Bid PPI 89, Mcl1-Noxa inh 66, p47phox inh 47
CCOc1c(Cl)cc(Cl)cc1CNCCNCCO	14-3-3 Bad PPI 72
Cn1nc(Cc2n[nH]c(=S)n2C)c2ccccc2c1=O	none (no result: Mcl-1 Bim block)
CCOc1cccc(/C(O)=C2/C(=O)C(=O)N(Cc3ccco3)C2c2ccncc2)c1 (centres undefined)	14-3-3 Bad PPI 74
COC(=O)n1c(=S)oc2cc(Cl)ccc21	eIF4E-4G inh 61.0
Cc1ccccc1CN1C[C@@H]2C[C@@H](c3cnc(N4CCOCC4)s3)N3CCC[C@@]23C1=O	none
CCN(CC)C(=O)CSc1nc2ccc(NC(=O)CSc3nccn3C)cc2s1	Mcl1-Noxa inh 56
CC(=O)Nc1ccc(N2CCN(c3ccc(C(F)(F)F)cn3)CC2)nc1	none (no result: Mcl-1 Bim block)
COc1ccc(-c2cc3ccccc3oc2=O)cc1NC(=O)c1ccc(Br)o1	Mcl1 Bid PPI 59.9, p47phox inh 40.7
CN(C)CCCN(CCCN(C)C)C(=S)Nc1ccc(S(=O)(=O)N2CCOCC2)cc1	none (no result: Mcl-1 Bim block)
Cc1ccccc1NC(=O)COC(=O)Cc1ccsc1	none
Clc1ccc(OCCOCCN2CCCCC2)c(Br)c1	Mcl1 Bid PPI 62.4
O=C(Nn1cnnc1)c1ccccc1CCc1ccccc1	Mcl1 Bid PPI 97

Screening data from PubChem BioAssay.
